# Bioassay records from PubChem BioAssay.
# Rin1-Abl PPI inh = human Rin1-Abl interaction inhibition | TR-FRET Rin1/Abl binding, biochemical | AID 588664 | hit rate 0.4% among 360,000 | inhibition, % at 7.35 µM | P00519+Q13671; in the data active = inhibition above about 5%, passing the limit was not always enough
# UHRF1 binding = human UHRF1 methylated DNA binding inhibitors | hit rate 0.75% among 370,000 | inhibition, % at 4.4 µM | UHRF1 binding to methylated oligo, TR-FRET | Q96T88 | AID 687016; in the data active = inhibition above about 21%;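 also: UHRF1 SRA domain binding a hemimethylated CpG hairpin DNA probe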
# MBD2 DNA inh = blocks human MBD2 binding to methylated DNA. Q9UBB5. TR-FRET, MBD2 binding to methylated oligonucleotide. inhibition, % at 4.4 µM. hit rate 0.31% among 370,000. AID 686964; in the data active = inhibition above about 13%
# LEDGF integ inh = blocks HIV-1 LEDGF/p75-dependent DNA integration; TR-FRET IN-LEDGF/p75 DNA integration, Eu/Cy5; AID 743269; inhibition, % at 3.7 µM; hit rate 0.64% among 370,000;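 active = inhibition above the screen-wide mean plus 3 SD, cut at about 13% in these data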;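 also: signal is the Cy5 over europium emission ratio at 671 and 618 nm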
# Neddyl block = cullin neddylation inhibition. P61081+Q13564. TR-FRET cullin neddylation, biochemical. calls only at 25 µM. hit rate 0.58% among 360,000. AID 651699; in the data active = inhibition above about 36%
# KLK7 zymogen act = activates the human kallikrein-7 zymogen | P49862 | AID 652039 | hit rate 0.9% among 370,000 | purified proKLK7, EDANS-DABCYL substrate fluorescence; 100% is mature enzyme control, 0% vehicle | activation, % at 7 µM;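 active = activation above the mean of all tested compounds plus 3 SD, computed per campaign excluding outliers beyond control limits, cut at about 13% in these data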
# Target sequence (P49862 whole entry, looked up): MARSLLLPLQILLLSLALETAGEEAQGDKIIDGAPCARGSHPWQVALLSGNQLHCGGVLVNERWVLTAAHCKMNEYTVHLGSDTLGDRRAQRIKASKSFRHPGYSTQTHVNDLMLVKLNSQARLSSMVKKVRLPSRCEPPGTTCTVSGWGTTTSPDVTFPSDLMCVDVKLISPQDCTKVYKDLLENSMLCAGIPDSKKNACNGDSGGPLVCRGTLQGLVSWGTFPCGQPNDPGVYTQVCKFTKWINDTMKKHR
# Hits are given with their value; - = inactive; . = no result shown; + = active, no number. Most compounds without a hit are left out; they make up all but 3.1% or so of the library.
SMILES,Rin1-Abl PPI inh,UHRF1 binding,MBD2 DNA inh,LEDGF integ inh,Neddyl block,KLK7 zymogen act
CSCc1c(C(=O)OCC(=O)c2ccc[nH]2)oc2ccccc12,-,-,-,19,-,-
CC(=O)Nc1ccc(S(=O)(=O)Nc2cccc(-c3nc4cc(C)ccc4o3)c2)cc1,-,21,-,-,.,-
CCOC(=O)c1cnc(Nc2nc3ccccc3o2)nc1CN1CCN(C)CC1,-,-,-,18,-,-
CS(=O)(=O)N(CC(=O)Nc1ccc(S(=O)(=O)N2CCCC2)cc1)c1cccc(F)c1,-,27.6,-,-,-,-
CCN1C(=O)c2cccc3c(S(=O)(=O)Nc4ncccc4C)ccc1c23,-,-,-,-,+,-
Cc1occc1C(=O)N/N=C/C=C/c1ccc(N(C)C)cc1,-,-,-,-,+,-
Cc1cc2nc(/C=C/c3cccnc3)[nH]c2cc1C,-,-,-,-,-,44
COC(=O)c1cc(=O)n2c(-c3ccc(OC)cc3)csc2n1,-,-,-,-,-,-
O=C(N[C@H]1CC[C@H](CCNS(=O)(=O)c2ccc(Cl)cc2)O[C@@H]1CO)c1cccc(F)c1,.,23,-,-,-,-
CN(CCO)c1ccc2c(c1)Oc1ccccc1CN(Cc1cn(Cc3ccc(F)cc3)nn1)S2(=O)=O,.,-,-,-,.,-
COc1cccc(N(CC(=O)NCCSc2ccccc2)S(C)(=O)=O)c1,-,-,-,-,-,-
CCCCCC(=O)N1C[C@@H](O)[C@H](n2cc(COC(=O)c3ccccc3)nn2)C[C@@H]1c1ccc(Cl)cc1,-,-,-,-,-,-
CCc1nc2c(OCC(=O)C(C)(C)C)cccn2c1N(C)C(=O)C(C)C,-,.,.,.,-,.
COC(=O)c1ccc2nc(C(C)(C)C)c(Cc3ccc(OC)cc3C)n2c1,-,22,-,-,-,-
CCOc1ccccc1C1CC(=O)Nc2cc3c(cc21)OCO3 (stereo not drawn),-,-,-,-,-,-
CC1(C)CC(=O)C2=C(C1)NC(SCC(N)=O)=C(C#N)C21CCCCC1,-,-,-,-,-,-
COc1ccc2c(=O)c(-c3ccccc3C)c(C)oc2c1,-,-,-,-,-,-
COc1ccc(N(CC(=O)Nc2ccc(OC)c(OC)c2)S(=O)(=O)c2ccccc2)cc1Cl,-,-,-,-,-,-
O=C1/C(=C\c2ccco2)SC(=S)N1c1ccc(O)cc1,-,-,-,-,-,-
COc1ccc(CCN(C)S(=O)(=O)c2ccc(Cl)nc2)cc1OC,-,-,-,-,-,-
CCOC(=O)c1oc2ccccc2c1NC(=O)C(C)(C)C,-,52,-,-,-,-
CSc1cccc(-n2ccc(=O)c(C)c2C)c1,-,-,-,-,-,-
Cc1ccccc1Cn1cc(COC(=O)NCCc2ccccc2)nn1,.,-,-,-,.,-
OCCN(CCO)CC(O)COc1ccc2c(c1)OCO2 (stereo not drawn),-,67.0,-,-,-,-
C=CCNC1CCC12CCC(c1ccccc1)CC2 (stereo not drawn),.,-,-,-,.,.
SMILES,Rin1-Abl PPI inh,UHRF1 binding,MBD2 DNA inh,LEDGF integ inh,Neddyl block,KLK7 zymogen act
Cc1ccc(Cn2c(/C=C/c3ccco3)nc3ccccc32)cc1,-,-,-,-,+,-
CNC(=O)c1cccc2cccc(Sc3ccccc3C(=O)O)c12,-,29,-,-,-,-
Cc1cc(C)cc(NC(=O)Nc2ccc(S(=O)(=O)Nc3cc(C)on3)cc2)c1,-,.,.,.,-,.
O=C(NN=C1c2ccccc2-c2ccccc21)c1cccc(Br)c1,-,-,-,-,-,-
O=C(O)c1cc([N+](=O)[O-])ccc1NCCc1ccccc1,-,25,-,-,-,-
CCOC(=O)C1=C(C)N(C[C@@H]2CC[C@@H](Cc3ccc(-c4ccccc4)cc3)O2)C(=O)NC1c1cccc([N+](=O)[O-])c1 (stereo partly drawn),-,-,-,-,-,-
CCOC(=O)c1ccc(Nc2cnc3ccccc3n2)cc1,-,-,-,-,.,-
Cc1ccc(/C=N/NC(=O)c2ccoc2C)o1,-,-,-,-,-,-
CCOc1ccccc1NC(=O)CN(c1cc(C)cc(C)c1)S(=O)(=O)c1c(C)noc1C,-,27,-,-,-,-
COC(=O)[C@]12C[C@H](CC(=O)NCCc3ccccc3OC)C(=O)N(Cc3cccc4ccccc34)C1=C[C@H](COCc1ccccc1)O[C@@H]2C,.,-,-,-,.,-
Cc1cc(C(=O)NNC(=O)/C=C/c2ccco2)c(C)o1,-,29,-,53,-,-
CC(=O)Nc1ccc(NC(=O)C(C)OC(=O)CNS(=O)(=O)c2cccc(Cl)c2)cc1 (stereo not drawn),-,52,-,-,-,-
O=S(=O)(Nc1nc2ccccc2nc1N1CCc2ccccc2C1)c1ccc(Br)cc1,-,-,-,-,+,-
Cc1cccc(N=[N+]([O-])c2cccc(C)n2)n1,-,41.8,-,-,-,-
O=C(CSc1nc2ccccc2c(=O)n1-c1ccccc1)N1CCc2ccccc2C1,-,28.0,-,-,-,-
CCOC(=O)COc1ccc2c(c1)C(=O)CC(C)(c1cccnc1)O2 (stereo not drawn),-,.,.,.,.,.
COc1ccccc1NS(=O)(=O)c1cc(NC(=O)Nc2ccc(Cl)cc2Cl)ccc1N1CCCCC1,-,-,-,-,-,-
O=C(NC12CC3CC(CC(C3)C1)C2)c1ccc(-c2cccc(Cl)c2)o1,-,21,-,-,-,-
COC(=O)C1CN(Cc2ccc(F)cc2)CCS(=O)(=O)N1Cc1ccc(C(F)(F)F)cc1 (stereo not drawn),.,-,-,-,.,-
COCC(C)n1c(SCc2ccc(OC)c(F)c2)nc2ccccc2c1=O (stereo not drawn),-,-,-,-,-,-
COc1cccc(-c2cc(N)nn2C(=O)Nc2ccc(Cl)cc2)c1,-,-,-,-,-,-
CC(=O)c1ccc(S(=O)(=O)N2CCCCC2C(=O)O)cc1 (stereo not drawn),-,-,-,-,-,-
O=C(/C=C/c1cccs1)Nc1nc(-c2ccccc2)cs1,-,-,-,-,-,-
COc1ccc(NC(C)=O)cc1NC(=O)CSc1nnc(-c2ccccc2)n1N,-,26,-,-,-,-
Cc1ccc2occ(/C=N/NC(=O)c3ccccc3Br)c(=O)c2c1,-,-,-,-,-,-
